The source of these data is PubChem BioAssay AID1117359 (Southern Research Institute, 2015).

Hit rate of the full screen: of about 1,500 compounds, about 460 (31%) were called active.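 Rule for the calls: active = viability at or below 80% at any tested concentration, marking the compound as toxic; inactive = the rest.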 These entries were drawn from the full list. Where a call stands in place of a potency, no number is given. Potency and affinity values are given separately.

The nature of this experiment: viability loss in THP-1 monocytes – THP-1 cells, cytotoxicity control for Vif-APOBEC3G degradation inhibitor project, dose response (AID 1117359). Particulars: THP-1 viability, CellTiter-Glo luminescence, 72 h; series mostly up to 40 µM. For orientation: In ATP-based viability assays light output follows the ATP content of the culture.
Turning to `CCCCn1c(N)c(N(CCC(C)C)C(=O)C2=NN(c3cc(C)ccc3C)C(=O)CC2)c(=O)[nH]c1=O`, the molecule was classed as inactive. In the case of `CNc1ccc(Br)cc(C(=O)/C=C/c2cc(OC)ccc2OC)c1=O`, the result was inactive.

For `COc1ccccc1NS(=O)(=O)c1cccs1`, the call was inactive.

`CN(C)S(=O)(=O)c1cccc(NC(=S)N/N=C/c2ccc(O)c(O)c2O)c1`: the molecule was classed as inactive. The result for `Cc1ccc(C=C2C(Cl)=C(Cl)C(Cl)=C2Cl)cc1` reads “inactive”; that for `COC(=O)COc1ccc(S(=O)(=O)Nc2ccc(C(N)=O)cc2)cc1C`, “inactive”; that for `O=C1CSC(c2cccnc2)N1Cc1cccnc1` (stereo not drawn), “inactive”. In the case of `Cc1cc(C)c(C(=O)/C=C/c2ccco2)c(=O)[nH]1`, the molecule was called inactive. As for `N#CC(C#N)=Cc1cccn1-c1ccc(C(=O)O)cc1`, the call was inactive.

With `CCOC(=O)CN(C(=O)CSc1nnc(COc2ccc(OC)cc2)n1CC)c1ccccc1`, the call was inactive.

In the case of `O=C(O)CCCNc1cc(N2CCC3(CC2)OCCO3)c2noc3c2c1C(=O)c1ccccc1-3`, the call was inactive. The result for `Cc1ccc(NC(=O)CSc2nc(CSc3ccc(C)cc3)cc(=O)[nH]2)cc1` reads “inactive”; that for `COc1ccc(N(CC(=O)NCCC2=CCCCC2)S(=O)(=O)c2ccccc2)cc1`, “inactive”; that for `COc1cc([N+](=O)[O-])c(N2CCOCC2)c([N+](=O)[O-])c1OC`, “inactive”. For the molecule `CC(C)C1Nc2ccc(C(=O)O)cc2C2C=CCC21` (stereo not drawn), the result was inactive. Under `O=C1NN(c2ccc(Cl)cc2)C(=O)/C1=C\c1ccc(-c2cccc(C(=O)O)c2)o1` stands “inactive”; under `Fc1cc(F)cc(NC(=S)NCCCN2CCOCC2)c1`, “inactive”. Regarding `CC(C)OP(=O)(OC(C)C)C(O)c1ccc(N(C)C)cc1` (stereo not drawn), the outcome was inactive.

Turning to `Cc1ccc(Oc2ccc(/C=N/O)cn2)cc1`, the result was inactive. Turning to `CCOC(=O)C(C#N)(Cc1ccc2ccccc2n1)Cc1ccc2ccccc2n1`, the outcome was inactive. In the case of `O=C(CCl)N1N=C(c2ccco2)CC1c1ccco1` (stereo not drawn), the result was inactive.

As for `Cc1cccc(NC(=O)CNC(=O)c2cccc(-n3cccc3)c2)c1C`, the result was inactive. The result for `C/C(N)=C(/C#N)C(=O)CSc1nnc(Nc2c(C)cccc2C)s1` reads “inactive”. Under `O=C(O)CCCCC1SCC2NC(=O)NC21` (stereo not drawn) stands “inactive”.

For the molecule `CN(C(=O)CSc1ncnc2sccc12)C1CCCCC1`, the molecule was called inactive. Under `O=C(O)CC(C(=O)O)N1C(=O)/C(=C/C=C/c2ccco2)SC1=S` (stereo not drawn) stands “inactive”; under `O=C1/C(=C/C=C/c2ccco2)SC(=S)N1c1ccc(O)cc1`, “inactive”.

For `CC(C)(C)C1CCC(OC(=O)C[N+]2(C)CCCCC2)CC1` (stereo not drawn), the result was inactive. Turning to `CCOc1ccccc1C(=S)NC1CCCCC1`, the call was inactive. The result for `Cc1nn(CC(=O)NC2CC2)c(C)c1S(=O)(=O)N(C)C` reads “inactive”; that for `CC(C)(C)c1cc(N/C=C\c2nnnn2-c2ccc(Br)cc2)no1`, “inactive”.

Take `CC1CCN(Cc2c(O)ccc3c2O/C(=C\c2ccco2)C3=O)CC1`: the outcome was inactive. The result for `O=C1OC(c2ccc(F)cc2)=C/C1=C\c1ccc([N+](=O)[O-])o1` reads “inactive”.

For `CCCSC1=N/C(=C\c2ccc([N+](=O)[O-])o2)C(=O)S1`, the outcome was inactive.

Consider `CCOc1ccc(NC(=O)C2CCCN(S(=O)(=O)c3c(C)n[nH]c3C)C2)cc1` (stereo not drawn), for which the call was inactive. Turning to `Cc1ccc(C)c(/C(O)=C2/C(=O)C(=O)N(CCN3CCOCC3)C2c2ccco2)c1` (stereo not drawn), the call was inactive. In the case of `CNc1ccc(Br)cc(C(=O)/C=C/c2ccc(OC)cc2OC)c1=O`, the result was inactive. The result for `CC(=O)c1c(C)[nH]c(C(=O)OCC(=O)C(C)(C)C)c1C` reads “inactive”; that for `COC(=O)c1sccc1NC(=O)CC1C(=O)NCCN1C(=O)Nc1ccccc1` (stereo not drawn), “inactive”. Turning to `N#C/C(=C/c1ccc(Br)o1)C(N)=S`, the outcome was inactive. The result for `COc1ccc(NC(=O)O/N=C/c2ccccc2Cl)cc1` reads “inactive”. For `CCOC(=O)C1(C)NC(c2ccco2)C2C(=O)N(CC)C(=O)C21` (stereo not drawn), the outcome was inactive.

On to `O=C1CC(c2ccco2)CC(O)=C1C=NCC1CCNCC1` (stereo not drawn), for which the call was inactive. As to `Cc1cccc(/C=C(\C(=O)O)c2ccc(S(=O)(=O)N3CCCC3)s2)c1`, the call was inactive. Regarding `O=C(C1CCN(S(=O)(=O)N2CCC3(CC2)OCCO3)CC1)N1CCOCC1`, the molecule was called inactive. The result for `CCOC(=O)c1ccc(NC(=O)CSCc2ccco2)cc1` reads “inactive”; that for `COc1ccccc1NCCC(=O)OCC(=O)NCc1ccco1`, “inactive”; that for `Cc1ccc(NC(=O)CNC(=O)COc2ccccc2)nc1`, “inactive”.

On to `COc1cccc(C(=O)N2CCN(Cc3nc(CC4CC4)no3)CC2)c1`, for which the result was inactive. The result for `CCCCC(O)(CCCC)C(=O)N/N=C(\C)c1ccc(Cl)cc1` reads “inactive”; that for `NC(=O)c1ccc(N2CCN(c3ccc(O)cc3)CC2)c([N+](=O)[O-])c1`, “inactive”; that for `CCC(=O)Nc1ccc(S(=O)(=O)NC[C@H]2O[C@@H](n3cc(C)c(=O)[nH]c3=O)C[C@@H]2O)cc1`, “inactive”.

Take `C=C(C)C1CC=C(C)/C(=N\NC(=O)CCC(=O)Nc2ccc(C)c(C)c2)C1` (stereo not drawn): the molecule was classed as inactive. Consider `c1coc(CNc2nc(-c3cccs3)cs2)c1`, for which the molecule was classed as inactive. Under `O=C(Nc1cc(Cl)cc(Cl)c1)c1coc(=O)c(Br)c1` stands “inactive”; under `C[c-]1[c-](C)[c-](C)[c-](C)[c-]1C.[Fe].c1cc2nccc(N3CCCC3)[c-]2c1` (stereo not drawn), “inactive”; under `CCn1c(SC(C)C)nnc1-c1cc(-c2ccccc2)sc1N`, “inactive”. The result for `COc1ccc(C(=O)O)cc1S(=O)(=O)N1CCCc2ccccc21` reads “inactive”; that for `COCCn1c(SCC(=O)Nc2ccccc2F)nc2c([nH]c3ccccc32)c1=O`, “inactive”. The result for `CC1=C(C#N)C(=O)N(C2CCS(=O)(=O)C2)C(=O)/C1=C\c1ccc(C)o1` (stereo not drawn) reads “inactive”. For the molecule `S=c1[nH]nc(COc2ccc(Cl)cc2)n1Cc1ccccc1`, the molecule was called inactive.

Turning to `CCCC(=O)NC(C)C(c1cccs1)N1CCN(C)CC1` (stereo not drawn), the call was inactive.

As to `CCOc1ccccc1N1C(=O)CC(Nc2ccc(N3CCOCC3)cc2)C1=O` (stereo not drawn), the molecule was classed as inactive. Regarding `CN(C(=O)COc1ncnc2sccc12)c1ccccc1`, the molecule was called inactive. For the molecule `O=C(C1CCC(CNc2c(N3CCCCC3)c(=O)c2=O)CC1)N1CCN(C2CCCCC2)CC1` (stereo not drawn), the result was inactive. In the case of `CC(=O)N1CCN(c2ccc(NCc3ccccc3)cc2)CC1`, the result was inactive.

Regarding `Cc1sc2nc(C)n(/N=C/c3ccccc3O)c(=O)c2c1C`, the outcome was inactive. On to `COc1cc2c(cc1N)-c1ccc(N)cc1C2`, for which the molecule was called inactive. As for `C=C(C)C(=O)Nc1cccc(C2=NOC3(C2)C[C@@H](C(N)=O)N(C(=O)c2cc([N+](=O)[O-])cc([N+](=O)[O-])c2)C3)c1` (stereo partly drawn), the molecule was classed as inactive. Under `O=C(O)c1cc(Nc2cc(Cl)c3nonc3c2[N+](=O)[O-])ccc1O` stands “inactive”. `Cc1ccc(S(=O)(=O)Cn2nnnc2C(CC(C)C)N2CCN(C)CC2)cc1` (stereo not drawn): the call was inactive.

As to `Cc1cc(C)cc(NCCC#N)c1`, the molecule was called inactive. For the molecule `CCOC(=O)C1=C(O)/C(=C\c2ccc(CNC(=O)C(=O)Nc3ccccc3)o2)N=C1C`, the result was inactive.

Regarding `CCCOC(=O)Nc1sc2c(c1C(=O)OCC)CCC2`, the outcome was inactive. In the case of `Cc1c(C(=O)O)cccc1-n1c(C)cc(/C=N/Nc2ccc([N+](=O)[O-])cn2)c1C`, the molecule was classed as inactive. On to `CC(NC(=O)Nc1ccc(O)cc1)(C(F)(F)F)C(F)(F)F`, for which the molecule was called inactive. The result for `CCOC(=O)CSc1nncc2ccc(OC)c(OC)c12` reads “inactive”; that for `N#Cc1c(-c2ccccc2)nc2n1CCS2`, “inactive”.

For `Nc1ccc(-c2nc3cc(N)ccc3n2CCO)cc1`, the result was inactive. Turning to `CC(=O)Nc1ccc(C(=O)Nc2cccc(-c3cnc4ccccc4n3)c2)cc1`, the call was inactive. Under `CC1=CC(C)(C)n2c(O)c(N=NC(N)=S)c3c(C)c(C)cc1c32` stands “inactive”. Under `COC(=O)CCC(=O)OC1(C)C(=O)C2=CN(CCCOC(C)C)C(c3ccc(OC)cc3)=CC2=C(Br)C1=O` (stereo not drawn) stands “inactive”; under `O=C(O)C1Nc2ccc(Br)cc2C2C=CCC12` (stereo not drawn), “inactive”. On to `C/C(=N\Nc1ccc2nncn2n1)c1ccc(Br)s1`, for which the result was inactive. `CC(=O)Nc1ccc(/C=N/Nc2ccc(C(=O)c3c(C)cc4ccccn34)cc2[N+](=O)[O-])cc1`: the call was inactive. Under `O=C1CC(Nc2ccc(N3CCOCC3)cc2)C(=O)N1c1cccc(C(F)(F)F)c1` (stereo not drawn) stands “inactive”. In the case of `O=C(O)c1ccc(-n2cccc2/C=N\NC(=O)c2cc3cc(Br)ccc3o2)cc1`, the outcome was inactive. The result for `CCOC(=O)C1CCN(C(=O)Nc2ccc3nc(-c4ccco4)c(-c4ccco4)nc3c2)CC1` reads “inactive”; that for `O=C(O)Cn1c(=O)c2c(c3ccccc31)CCC2`, “inactive”. Under `O=C(O)c1cccc(-n2cccc2/C=C/[N+](=O)[O-])c1` stands “inactive”; under `Cc1cccc(NC(=S)NC(=O)/C=C/c2ccco2)c1`, “inactive”. Under `CC(=O)c1ccc(S(=O)(=O)Nc2cccc(-c3ccc(N4CCOCC4)nn3)c2)cc1` stands “inactive”; under `CCCCOC(=O)CCCN1C(=O)/C(=C2\SC(=S)N(CCCC(=O)OCCCC)C2=O)SC1=S`, “inactive”; under `Nc1ncnc2c1cnn2C1CCCCC1`, “inactive”. In the case of `Cc1ccc(Nc2ccc(N)cc2S(=O)(=O)O)cc1`, the outcome was inactive. For `CCOCCCNC(=O)C1CCN(S(=O)(=O)CC)CC1`, the molecule was called inactive. Under `CCOC(=O)N1CCC(NC(=O)c2ccc(OC)c(CN3CC(=O)N4CCCC4C3=O)c2)CC1` (stereo not drawn) stands “inactive”. Under `C=CCN1C(=O)/C(=C\c2ccco2)C(C(=O)OC)=C1C` stands “inactive”. Turning to `O=C(O)c1ccc(S(=O)(=O)c2ccc([N+](=O)[O-])cc2[N+](=O)[O-])cc1`, the result was inactive. Under `O=[N+]([O-])c1ccccc1S(=O)(=O)NC1CCCC1` stands “inactive”; under `CCNC(=O)C1CC(=O)N(Cc2ccc(F)cc2)C(=Nc2ccc(OC)cc2)S1` (stereo not drawn), “inactive”. Under `CCOC(=O)C1CC(CN2C(=O)c3ccccc3C2=O)OC1=O` (stereo not drawn) stands “inactive”; under `CC1CCCCC1NC(=S)Nc1cccc(S(=O)(=O)N(C)C)c1` (stereo not drawn), “inactive”; under `O=C1N(Cc2cccnc2)C[C@@H]2C[C@@H](c3ccc4nsnc4c3)N3CCC[C@@]123`, “inactive”.

On to `Cc1cc(NC(=O)Cc2cccs2)no1`, for which the result was inactive.

On to `CN1CCN(NC(=O)c2ccc(S(=O)(=O)N3CC4(C)CC3CC(C)(C)C4)cc2)CC1` (stereo not drawn), for which the result was inactive. Consider `CCC(C)n1c(-c2cccc(S(=O)(=O)N3CCOCC3)c2)n[nH]c1=S` (stereo not drawn), for which the result was inactive. Under `Cc1cc(NC(=O)Cn2cnc3c(nnn3-c3cccc(F)c3)c2=O)no1` stands “inactive”.
